Source: PubChem BioAssay (EPA / NIEHS)
Inconclusive results are not listed. Activity calls are given as the source filed them. How the source made its calls: active means hit-call score of the fitted dose curve at least 0.9, where 1 is the maximum; inconclusive means response in the unintended direction; inactive means score below 0.9.

These compounds were tested against Nuclear receptor subfamily 4 group A member 2 (Homo sapiens) (UniProt P43354) (assay: ATG_NURR1_TRANS: Attagene TRANS-FACTORIAL HepG2 Assay for human Nuclear Receptor Related Protein 1 (NURR1) (AID 2282985)). Conditions: HepG2 Attagene TRANS reporter, mRNA readout.
Chain of Nuclear receptor subfamily 4 group A member 2 (Homo sapiens) (P43354 whole entry, looked up): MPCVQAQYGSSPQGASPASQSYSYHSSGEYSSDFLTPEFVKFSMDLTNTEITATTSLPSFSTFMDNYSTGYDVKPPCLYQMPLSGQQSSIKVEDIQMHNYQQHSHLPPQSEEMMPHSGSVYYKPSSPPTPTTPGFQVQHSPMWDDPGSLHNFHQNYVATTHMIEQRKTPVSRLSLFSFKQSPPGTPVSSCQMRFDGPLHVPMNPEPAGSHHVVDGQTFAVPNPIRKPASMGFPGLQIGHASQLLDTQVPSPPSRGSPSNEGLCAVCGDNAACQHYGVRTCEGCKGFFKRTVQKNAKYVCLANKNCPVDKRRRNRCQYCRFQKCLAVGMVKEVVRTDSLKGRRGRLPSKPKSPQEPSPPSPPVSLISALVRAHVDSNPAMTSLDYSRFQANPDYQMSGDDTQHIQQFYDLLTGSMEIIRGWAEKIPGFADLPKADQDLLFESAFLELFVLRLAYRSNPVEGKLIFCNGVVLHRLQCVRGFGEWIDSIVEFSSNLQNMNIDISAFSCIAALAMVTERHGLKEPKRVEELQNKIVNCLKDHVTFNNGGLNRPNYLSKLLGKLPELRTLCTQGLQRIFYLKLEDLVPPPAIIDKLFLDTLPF
Method: ATG_TRANS is a cell-based, multiplexed-readout assay that uses HepG2, a human liver cell line, with measurements taken at 24 hours after chemical dosing in a 24-well plate.ATG_NURR1_TRANS is one of 30 assay component(s) measured or calculated from the ATG_TRANS assay. It is designed to make measurements of mRNA induction, a form of inducible reporter, as detected with fluorescence intensity signals by Reverse transcription polymerase chain reaction (RT-PCR) and Capillary electrophoresis technology.Data from the assay component ATG_NURR1_TRANS was analyzed into 1 assay endpoint. This assay endpoint, ATG_NURR1_TRANS, was analyzed in the positive analysis fitting direction relative to DMSO as the negative control and baseline of activity. Using a type of inducible reporter, measures of mRNA for gain-of-signal activity can be used to understand the reporter gene at the transcription factor-level as they relate to the gene NR4A2. Furthermore, this assay endpoint can be referred to as a primary readout, because this assay has produced multiple assay endpoints where this one serves a reporter gene function. To generalize the intended target to other relatable targets, this assay endpoint is annotated to the nuclear receptor intended target family, where the subfamily is orphan.
Human liver HepG2 cells are transiently transfected with multiple reporter transcription units (MRTUs) in 6-well plates using FuGene 6 reagent (Roche; 3 ml FuGene/1 mg DNA). The MRTU constructs are regulated by a cis-regulating element (promoter). […] A major difference between the CIS and TRANS system is that in CIS activities of endogenous TFs are measured, whereas the TRANS assay evaluates changes in activities of exogenous, chimeric NR-Gal4 proteins. […] At the end of 24 hour incubation, total RNA was isolated using TriZol reagent (Invitrogen). The isolated RNA is then reverse-transcribed using oligo(dT) primer and Mo-MLV reverse transcriptase (Invitrogen) with DNAse I (Ambion) treatment for 30 min. The one-tenth of the produced cDNA was amplified by PCR using Taq DNA polymerase (Invitrogen) and two reporter sequence-specific primers. The PCR products were fluorescently labeled by primer extension with 6-arboxyfluorescein (6-FAM) 5'-labeled reporter sequence-specific primer (2 min at 95 C, 20 s at 68 C and 10 min at 72 C) and these products were digested with 5U of HpaI (New England Biolabs) for 2h at 37 C. The fragments were purified using Qiaquick PCR columns (Qiagen), analyzed on an ABI 3130xL genetic analyzer (Applied Biosystems) with peak positions identified by using a set of X-rhodamine (ROX)-labeled MapMarker1000 molecular weight standards (BioVentures). The raw capillary electrophoresis data was processed using Attagraph software (Attagene).

Compound	outcome	AC50
NCC(F)(F)C(F)(F)C(F)(F)C(F)(F)C(F)(F)C(F)(F)C(F)(F)C(F)(F)F	inactive	–
O=C1c2c(O)ccc(Nc3ccc(CCO)cc3)c2C(=O)c2c([N+](=O)[O-])ccc(O)c21	–	30.4 µM (active)
O=C(O)C(F)(F)C(F)(F)C(F)(F)OC(F)(C(F)(F)F)C(F)(F)F	inactive	–
O=c1[nH]cccc1O	inactive	–
O=C(Cl)C(F)(F)C(F)(F)C(F)(F)C(F)(F)C(F)(F)C(F)(F)F	inactive	–
CC1=CCC(=O)O1	inactive	–
CC(C)(C)c1cc(CCC(=O)NCCCCCCNC(=O)CCc2cc(C(C)(C)C)c(O)c(C(C)(C)C)c2)cc(C(C)(C)C)c1O	inactive	–
CC(C)(C)c1cc(CCC(=O)OCC(COC(=O)CCc2cc(C(C)(C)C)c(O)c(C(C)(C)C)c2)(COC(=O)CCc2cc(C(C)(C)C)c(O)c(C(C)(C)C)c2)COC(=O)CCc2cc(C(C)(C)C)c(O)c(C(C)(C)C)c2)cc(C(C)(C)C)c1O	inactive	–
OCC(F)(F)C(F)(F)C(F)(F)C(F)(F)C(F)(F)C(F)(F)C(F)(F)C(F)(F)CO	inactive	–
O=C(O)C(F)(F)OC(F)(F)C(F)(F)OC(F)(F)C(F)(F)OC(F)(F)F	inactive	–
OC(O)C(F)(F)C(F)(F)F	inactive	–
O=S(=O)(O)CCC(F)(F)C(F)(F)C(F)(F)C(F)(F)C(F)(F)C(F)(F)C(F)(F)C(F)(F)F	inactive	–
CC(C)OC=O	inactive	–
Cc1ccc(O)cn1	inactive	–
CCn1c2ccccc2c2ccccc21	inactive	–
C=CC(=O)OCC(F)(F)C(F)(F)C(F)(F)C(F)(F)C(F)(F)C(F)(F)C(F)(F)C(F)F	inactive	–
CCOC(C=C(C)CCC=C(C)C)OCC	inactive	–
NC(O)(C(F)(F)F)C(F)(F)F	inactive	–
O=C1C=CC(=O)N1c1ccc(Cc2ccc(N3C(=O)C=CC3=O)cc2)cc1	inactive	–
OCC(F)(F)C(F)(F)C(F)(F)C(F)(F)C(F)(F)C(F)(F)CO	inactive	–

Compound	outcome	AC50
O=C(O)CCC(F)(F)C(F)(F)C(F)(F)F	inactive	–
CN1CN(C)CN(C)C1	inactive	–
FC(F)(F)C(F)(F)C(F)(F)C(F)(F)C(F)(F)C(F)(F)C(F)(F)CCI	inactive	–
CCOC(OCC)OCC	inactive	–
CCC/C=C/CO	inactive	–
CC1=CC2C3C=CC(C3)C2C1C (stereo not given)	inactive	–
O=c1cccc[nH]1	inactive	–
O=S(=O)(O)c1ccc(Cl)cc1	inactive	–
COc1ccccc1C=O	inactive	–
CC(C)(C)c1cc(Cc2cc(C(C)(C)C)c(O)c(C(C)(C)C)c2)cc(C(C)(C)C)c1O	inactive	–
CCOCOCC	inactive	–
O=C(F)C1(F)C(F)(F)C(F)(F)C(F)(F)C(F)(F)C1(F)F	inactive	–
O=C(O)C(F)(F)C(F)(F)C(F)(F)OC(F)(F)F	inactive	–
Cc1ccc2c(c1)OCC(=O)CO2	inactive	–
OCCCCl	inactive	–
C#CC(O)CCC (stereo not given)	inactive	–
Brc1ccccn1	inactive	–
CO[Si](CCCOCC1CO1)(OC)OC (stereo not given)	inactive	–
CCC(=O)OC(C)c1ccccc1 (stereo not given)	inactive	–
O=C1c2ccccc2C(=O)c2c(Cl)cccc21	inactive	–
